From PubChem BioAssay (NCI)
The panel holds about 83,000 compounds, 20% with a hit somewhere; the sample as a whole holds those more often.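 A percent growth of 40 corresponds to 60% growth inhibition; 0 means no net growth; -100 means all cells died. Active threshold: below 10.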 Active and inactive are the calls of the source.

Test system: SNB-75 CNS
Assay: NCI-60 one-dose screen, 48 h (100 = growth as untreated, 0 = no growth, -100 = all killed)
Settings: 10 µM unless noted
Description: Growth inhibition of the SNB-75 human tumor cell line is measured as a screen for anti-cancer activity. Cells are grown in 96 well plates and exposed to the test compound for 48 hours. Compounds are tested at a single concentration, which is 10^-5 M for most compounds. The reported endpoint is percent growth (GI% or GIPRCNT), where numbers from 0 - 100% represent growth inhibition, and numbers from -100% - 0 represent cell death. For example, a value of 40 represents 60% growth inhibition. A value of 0 means no net growth occurred over the course of the experiment. A value of -40 indicates 40% of cells at the beginning of the experiment died by the end of the experiment. A value of -100 means all cells are dead at the end of the experiment.
NCI-60 Human Tumor Cell Lines Screen was performed using the standard one-dose NCI protocol, which is described in more detail at https://dtp.cancer.gov/discovery_development/nci-60/default.htm.
Compounds with GIPRCNT values below 10 were considered active. Activity score was based on GIPRCNT using the following formula: […]
Score is 0 for GIPRCNT values of 100 or above, 50 for GIPRCNT values of 0, and 100 for GIPRCNT values of -100.

Row | Structure (SMILES) | growth
1 | COc1ccc(NP2(=O)OCC(C)(N)CO2)cc1 (stereo not given) | 95.7% (inactive)
2 | CCC[CH2][Sn]([CH2]CCC)([CH2]CCC)[O]C(=O)CC | -99.6% (active)
3 | CC(=O)C1C(=O)N(C)C(=O)N(C)C1=O | 92.1% (inactive)
4 | CCCCOC(=O)c1ccccc1C(=O)O.CCCCOC(=O)c1ccccc1C(=O)O.[Cu+2] | 104% (inactive)
5 | O=C(CF)N(O)c1ccc(/C=C/c2ccccc2)cc1 | 70.9% (inactive)
6 | NC(Cc1ccc(O)cc1)C(=O)N/N=C/c1ccc(N(CCCl)CCCl)cc1 (stereo not given) | 70.2% (inactive)
7 | COc1cc(/C=C\c2cc(OC)c(OC)c(OC)c2)cc(N/C=C\C(=O)c2ccc(OC(F)(F)F)cc2)c1OC | -8.84% (active)
8 | C=CC(=O)NC(O)C(Cl)(Cl)Cl (stereo not given) | 100% (inactive)
9 | C#CC1(O)CCC2(C)C(CCC3C4CCC(=O)C4(C)CCC32)C1 (stereo not given) | 84.4% (inactive)
10 | Clc1ccc(SSC(Cl)(Cl)Cl)cc1 | 106% (inactive)
11 | CC1(C)N=C(N)N=C(N)N1c1ccc(OCCCCNC(=O)Nc2cccc(S(=O)(=O)F)c2)c(Cl)c1 | 74.8% (inactive)
12 | N#Cc1ncc(/N=C/c2ccc(N(CCCl)CCCl)cc2)s1 | 61.6% (inactive)
13 | CN(C)P1(N(C)C)=NP(N(C)C)(N(C)C)=NP(N(C)C)(N(C)C)=N1 | 90.3% (inactive)
14 | C[C@]12CCC(=O)CC1CC[C@@H]1C2CC[C@@]2(C)C1CC[C@@H]2OC(=O)CC[Se][Se]CCC(=O)O[C@H]1CCC2[C@@H]3CCC4CC(=O)CC[C@]4(C)C3CC[C@@]21C (stereo not given in full) | 109% (inactive)
15 | CC(C)OC(=S)[S-].[Au+].c1ccc([PH+](c2ccccc2)c2ccccc2)cc1 | 18.5% (inactive)
16 | NC(Cc1ccc2c(c1)OCO2)c1ccc2c(c1)OCO2 (stereo not given) | 75.4% (inactive)
17 | O=C(O)C1(Br)CC12c1ccccc1-c1ccccc12 (stereo not given) | 104% (inactive)
18 | [Cl][Hg][n]1cnc2c(Cl)c(Cl)c(Cl)cc21 | 104% (inactive)
19 | CNC(=O)Oc1ccccc1 | 80.7% (inactive)
20 | CO[C@@H](c1ccccc1Cl)[C@H](C)OC(N)=O | 70.8% (inactive)

Row | Structure (SMILES) | growth
21 | Cc1cc(NC(=O)CCc2ccc(N3C(N)=NC(N)=NC3(C)C)cc2)ccc1S(=O)(=O)F | 52.5% (inactive)
22 | C=CC(O)CN1CC1CC (stereo not given) | 85.1% (inactive)
23 | O=C(O)c1nn(Cc2ccc(Cl)cc2)c2ccccc12 | 95.9% (inactive)
24 | O=S(=O)(Cl)c1ccccc1 (tested in a mixture with another compound) | 95.4% (inactive)
25 | CC(/C=N/N=C(N)N)=N\N=C(N)N | 63.7% (inactive)
26 | O1[As]2O[As]3O[As]1O[As](O2)O3 | -0.103% (active)
27 | O=C(c1cccs1)C1NO[N+]([O-])=C1c1cccs1 (stereo not given) | -11.5% (active)
28 | CC1COC(=O)C1 (stereo not given) | 81.9% (inactive)
29 | CO[C@@H]1[C@H](OC(=O)NC(=O)CCl)CC[C@]2(CO2)[C@H]1[C@@]1(C)O[C@@H]1CC=C(C)C | 41.7% (inactive)
30 | CC12CCC(=O)C=C1C(O)CC1C2CCC2(C)C(O)CCC12 (stereo not given) | 94.5% (inactive)
31 | COc1cc[c]([Hg][Cl])cc1 | 50.5% (inactive)
32 | CCOC(=O)/C(C#N)=C/c1ccc(N(CCCl)CCCl)cc1 | 73.3% (inactive)
33 | CCCCCCCC(=O)OCC/C=C/C1OC1C1OC(=O)/C=C\C=C\c2nc(oc2C)/C=C(/C)CCC2OC2C1OC(=O)NC(C)=O (stereo not given) | -35.8% (active)
34 | CC(=O)[O][Hg][CH2]C1(C)COC(C)([CH2][Hg][O]C(C)=O)CO1 (stereo not given) | 38% (inactive)
35 | NC(=O)SCC(=O)Nc1ccc([As](=O)(O)O)cc1 | 96.6% (inactive)
36 | C1CNC2CCCC2C1 (stereo not given) | 86.3% (inactive)
37 | O=CN1N=C(c2ccccc2)CC1c1sc(N(CCCl)CCCl)nc1Cl (stereo not given) | 72% (inactive)
38 | CC(/C=N/N=C(N)N)=N/N=C(N)N | 71.5% (inactive)
39 | CCN(CC)CCOc1c(C(C)C)cccc1C(C)C | 84.8% (inactive)
40 | NCCc1cc(O)c(O)cc1O | 95.9% (inactive)
